# From the supplement of paper PMC7765376
# In all, about 1,500 compounds were measured (“Excess HSA synergy score (sum over dose matrix of excess over highest single agent)”: median about 43, lowest 2% from about -900 on). The list comes from a sample in which the lowest values are over-represented; it also holds similar structures and randomly drawn compounds.
# Tested on: PEO-1
# Experiment: Excess HSA synergy score (sum over dose matrix of excess over highest single agent) (score (summed % response)); higher = less synergy / more antagonism (negative = synergy)
# Conditions: 72 h; read-out: viability/apoptosis luminescence (CellTiter-Glo or Caspase3-Glo / not stated per table); matrix design: 6x6, 5-fold dilutions (primary screen)
row,Structure (SMILES),Excess HSA synergy score
1,c1ccc2c(-c3cnn4cc(-c5ccc(N6CCNCC6)cc5)cnc34)ccnc2c1 + CC[C@H](NC(=O)[C@H](C)NC)C(=O)N1C[C@@H](O)C[C@H]1Cc1c(-c2[nH]c3cc(F)ccc3c2C[C@@H]2C[C@H](O)CN2C(=O)[C@H](CC)NC(=O)[C@H](C)NC)[nH]c2cc(F)ccc12 [Birinapant],-53.9
2,Cc1c(C(=O)Nc2ccc(N3C[C@@H](C)O[C@@H](C)C3)nc2)cccc1-c1ccc(OC(F)(F)F)cc1 [Sonidegib] + CC[C@H](NC(=O)[C@H](C)NC)C(=O)N1C[C@@H](O)C[C@H]1Cc1c(-c2[nH]c3cc(F)ccc3c2C[C@@H]2C[C@H](O)CN2C(=O)[C@H](CC)NC(=O)[C@H](C)NC)[nH]c2cc(F)ccc12 [Birinapant],68.2
3,COc1cc2c(cc1Cc1cccc(Cl)c1F)c(=O)c(C(=O)O)cn2[C@H](CO)C(C)C [Elvitegravir] + CC[C@H](NC(=O)[C@H](C)NC)C(=O)N1C[C@@H](O)C[C@H]1Cc1c(-c2[nH]c3cc(F)ccc3c2C[C@@H]2C[C@H](O)CN2C(=O)[C@H](CC)NC(=O)[C@H](C)NC)[nH]c2cc(F)ccc12 [Birinapant],326
4,CC(C)c1cc(C(C)C)c(CC(=O)NS(=O)(=O)Oc2c(C(C)C)cccc2C(C)C)c(C(C)C)c1 [Avasimibe] + CC[C@H](NC(=O)[C@H](C)NC)C(=O)N1C[C@@H](O)C[C@H]1Cc1c(-c2[nH]c3cc(F)ccc3c2C[C@@H]2C[C@H](O)CN2C(=O)[C@H](CC)NC(=O)[C@H](C)NC)[nH]c2cc(F)ccc12 [Birinapant],95.2
5,CCN1CCN(c2ccc(Nc3cc(N(C)C(=O)Nc4c(Cl)c(OC)cc(OC)c4Cl)ncn3)cc2)CC1 [Infigratinib] + CC[C@H](NC(=O)[C@H](C)NC)C(=O)N1C[C@@H](O)C[C@H]1Cc1c(-c2[nH]c3cc(F)ccc3c2C[C@@H]2C[C@H](O)CN2C(=O)[C@H](CC)NC(=O)[C@H](C)NC)[nH]c2cc(F)ccc12 [Birinapant],-48.8
6,OCCC#Cc1nc(-c2ccc(F)cc2)c(-c2ccncc2)n1CCCc1ccccc1 + CC[C@H](NC(=O)[C@H](C)NC)C(=O)N1C[C@@H](O)C[C@H]1Cc1c(-c2[nH]c3cc(F)ccc3c2C[C@@H]2C[C@H](O)CN2C(=O)[C@H](CC)NC(=O)[C@H](C)NC)[nH]c2cc(F)ccc12 [Birinapant],286
7,CC(=O)NCCC(=O)N[C@@H](CCC(N)=O)C(=O)N[C@@H](CO)C(=O)N[C@@H](CCC(N)=O)C(=O)N[C@@H](CCC(N)=O)C(=O)N[C@H](C(=O)N[C@@H](Cc1ccccc1)C(=O)N[C@]1(C)CCCCCC/C=C\CCC[C@@](C)(C(=O)N[C@@H](CCC(N)=O)C(=O)N[C@@H](CC(N)=O)C(N)=O)NC(=O)[C@H](CC(C)C)NC(=O)[C@H](CC(C)C)NC(=O)[C@@H](CCCNC(=N)N)NC(=O)[C@H](Cc2c[nH]c3ccccc23)NC(=O)[C@H](CC(C)C)NC(=O)[C@H](CC(N)=O)NC1=O)[C@H](C)O + CC[C@H](NC(=O)[C@H](C)NC)C(=O)N1C[C@@H](O)C[C@H]1Cc1c(-c2[nH]c3cc(F)ccc3c2C[C@@H]2C[C@H](O)CN2C(=O)[C@H](CC)NC(=O)[C@H](C)NC)[nH]c2cc(F)ccc12 [Birinapant],168
8,COc1ccc(/C=C\c2cc(OC)c(OC)c(OC)c2)cc1NC(=O)[C@@H](N)CO [Ombrabulin] + CC[C@H](NC(=O)[C@H](C)NC)C(=O)N1C[C@@H](O)C[C@H]1Cc1c(-c2[nH]c3cc(F)ccc3c2C[C@@H]2C[C@H](O)CN2C(=O)[C@H](CC)NC(=O)[C@H](C)NC)[nH]c2cc(F)ccc12 [Birinapant],-98.3
9,O=C(CO)N1CCC(c2n[nH]c(-c3ccc(Cl)cc3)c2-c2ccncn2)CC1 + CC[C@H](NC(=O)[C@H](C)NC)C(=O)N1C[C@@H](O)C[C@H]1Cc1c(-c2[nH]c3cc(F)ccc3c2C[C@@H]2C[C@H](O)CN2C(=O)[C@H](CC)NC(=O)[C@H](C)NC)[nH]c2cc(F)ccc12 [Birinapant],244
10,Cc1ccc(/C=N/NC(=O)c2ccccc2Oc2ccccc2)o1 + CC[C@H](NC(=O)[C@H](C)NC)C(=O)N1C[C@@H](O)C[C@H]1Cc1c(-c2[nH]c3cc(F)ccc3c2C[C@@H]2C[C@H](O)CN2C(=O)[C@H](CC)NC(=O)[C@H](C)NC)[nH]c2cc(F)ccc12 [Birinapant],277
11,CC(C)(OCc1nn(Cc2ccccc2)c2ccccc12)C(=O)O [Bindarit] + CC[C@H](NC(=O)[C@H](C)NC)C(=O)N1C[C@@H](O)C[C@H]1Cc1c(-c2[nH]c3cc(F)ccc3c2C[C@@H]2C[C@H](O)CN2C(=O)[C@H](CC)NC(=O)[C@H](C)NC)[nH]c2cc(F)ccc12 [Birinapant],-236
12,Cc1ccc(CN2CCNCC2)cc1NC(=O)CNc1ccc(F)c(F)c1 + CC[C@H](NC(=O)[C@H](C)NC)C(=O)N1C[C@@H](O)C[C@H]1Cc1c(-c2[nH]c3cc(F)ccc3c2C[C@@H]2C[C@H](O)CN2C(=O)[C@H](CC)NC(=O)[C@H](C)NC)[nH]c2cc(F)ccc12 [Birinapant],191
13,"CC(=O)C1=C(O)C=C2Oc3c(C(C)=O)c(O)c(C)c(O)c3C2(C)C1=O (single isomer, unassigned; (+)) [(+)-Usniacin] + CC[C@H](NC(=O)[C@H](C)NC)C(=O)N1C[C@@H](O)C[C@H]1Cc1c(-c2[nH]c3cc(F)ccc3c2C[C@@H]2C[C@H](O)CN2C(=O)[C@H](CC)NC(=O)[C@H](C)NC)[nH]c2cc(F)ccc12 [Birinapant]",-123
14,C[C@@H]1CN(Cc2ccc(F)cc2)[C@@H](C)CN1C(=O)c1cc2c(C(=O)C(=O)N(C)C)cn(C)c2cc1Cl [Talmapimod] + CC[C@H](NC(=O)[C@H](C)NC)C(=O)N1C[C@@H](O)C[C@H]1Cc1c(-c2[nH]c3cc(F)ccc3c2C[C@@H]2C[C@H](O)CN2C(=O)[C@H](CC)NC(=O)[C@H](C)NC)[nH]c2cc(F)ccc12 [Birinapant],190
